# Source: PubChem BioAssay AID893 (National Center for Advancing Translational Sciences (NCATS), 2007)
# Values joined by “and” are separate entries in the source; they are usually repeats but may differ in a detail not shown here. Identical values can stand only once. Screen size: about 75,000 compounds; about 5,700 (7.6%) were called active. Another 7% or so got no clear call; they are omitted. The sample as a whole holds a higher share of actives than the screen did. Unmarked numbers belong to inactive results. The call rests on the fitted dose curve; in most records, active means well fitted inhibition curve with a large enough effect; inconclusive means small, poorly fitted or top-dose-only effect; inactive means no such curve, though single readings can be large or run the other way.
# Target: 3-hydroxyacyl-CoA dehydrogenase type-2 (Homo sapiens) (UniProt Q99714)
# Assay: qHTS Assay for Inhibitors of HSD17B4, hydroxysteroid (17-beta) dehydrogenase 4;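 further: the protocol describes HADH2 (HSD17B10) and not the HSD17B4 of the title; nearly all actives have a fitted effect of over 70% in size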
# Conditions: recombinant HSD17B10, NADH fluorescence kinetic; series mostly up to 57.1 µM; activity change, negative = inhibition: at the top concentration
# In short: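 Enzyme plus compound, 15 min room temperature; substrate mix added (NAD+ 1 mM, beta-hydroxybutyryl-CoA 90 uM final); plates read kinetically for NADH fluorescence. HADH2 was His-tagged, E. coli-derived, 20 nM.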
# On the % scale 0 is the no-effect control and ±100 the full control effect; potency means the concentration at half of the fitted maximal effect.
Compound,"activity change, negative = inhibition",Potency
Cc1cc(C(F)(F)F)nn1CC(=O)N1CCCC1,7.74%,–
CNC(=O)c1ccc2nc(NC(C)=O)sc2c1,0.612%,–
C=CCOc1ccc(/C=N/n2cncn2)cc1OC,–,15.8 µM (active)
CC1(C)OC2CO[C@]3(COS(N)(=O)=O)OC(C)(C)OC3C2O1 (stereo not given in full),4.95%,–
COc1ccc(C(=O)Nc2nncs2)c(OC)c1,-6.6%,–
CC(C)c1ccc2c([Si](C)(C)C)c3c(nc2c1)-c1cccc(=O)n1C3,-7.17%,–
COc1cccc(N2CCN(C3CC(=O)N(c4ccc(Cl)cc4)C3=O)CC2)c1 (stereo not given),-12.5%,–
CC(=O)N(CN1C(=O)C2CC=CCC2C1=O)c1cccc(Cl)c1 (stereo not given),6.21%,–
O=C1c2oc3ccccc3c(=O)c2C(c2cccc(O)c2)N1c1ccccn1 (stereo not given),-1.25%,–
O=C(Cl)c1ccc([N+](=O)[O-])cc1,2.48%,–
CCC(=O)N(Cc1cc2cc(OC)ccc2[nH]c1=O)c1ccccc1C,–,25.1 µM (active)
CCOC(=O)c1c(NC(=O)c2ccc(Br)o2)sc2c1CCCC2,–,25.1 µM (active)
c1ccc2c(Nc3ccncc3)nc(-c3ccoc3)nc2c1,–,20 µM (active)
CCOC(=O)Cn1c(CN(Cc2ccccc2)Cc2ccccc2)nc2c1c(=O)[nH]c(=O)n2C,2.66%,–
O=C(O)CCC(=O)N(Cc1cccs1)Cc1cccs1,-14.2%,–
CC1(C)OC(C(O)(c2ccccc2)c2ccccc2)C(C(O)(c2ccccc2)c2ccccc2)O1 (stereo not given),1.95% [at 11.4 µM],–
CC(Nc1nc(N2CCCC2)nc2ccccc12)c1ccccc1 (stereo not given),–,31.6 µM (active)
Brc1cc(Br)c(Oc2cc(Br)c(Br)cc2Br)cc1Br,-9.08%,–
Cc1cccc(OCc2nnc(SCn3nnc4ccccc4c3=O)o2)c1,-9.02%,–
CC(=O)c1c(C)n(-c2ccc(N(C)C)cc2)c2ccc(OCC(N)=O)cc12,-11.9%,–
CC1(C)OC2CC3C4CCC5=CC(=O)CCC5(C)C4(F)C(O)CC3(C)[C@]2(C(=O)CCl)O1 (stereo not given in full),-11.4%,–
Cc1cccc(CNc2cc(-c3ccccc3Cl)ncn2)c1,-4.03%,–
CCc1ccc(Nc2ncc3c(n2)CC(c2ccco2)CC3=O)cc1 (stereo not given),–,20 µM (active)
CCOC(=O)c1cc(-c2nnc(-c3cc(OC)c(OC)c(OC)c3)o2)c(C)nc1C,–,31.6 µM (active)
c1ccc(CSc2nnc(-c3ccco3)n2Cc2ccccc2)cc1,-11.7%,–

Compound,"activity change, negative = inhibition",Potency
C=CCn1c(COc2ccccc2C)nnc1SCC(=O)O,5.36%,–
CC(C)C(N)C(=O)OCCOCn1cnc2c(=O)[nH]c(N)nc21 (stereo not given),12.6%,–
Cn1c(C(=O)NCCCN2CCCCC2)cc2sccc21,4.89%,–
COc1cc(C(O)c2nc3ccccc3n2C)cc(OC)c1OC (stereo not given),9.03%,–
CCC1=[N+]([O-])C(C)(/C(C)=N\O)N(O)C1(C)C (stereo not given),-3.53%,–
COc1ccc(CN(C(=O)c2cccs2)c2nccs2)cc1OC,1.4%,–
COCCn1c(C)cc(C(=O)CSc2ncnc3sc4c(c23)CCC4)c1C,-17.9%,–
CC(C)Cn1c(N)c(C(=O)NCc2cccs2)c2nc3ccccc3nc21,–,15.8 µM (active)
Cc1nc(-c2ccc(NC(=O)c3cccs3)cc2)cs1,–,25.1 µM (active)
O=C1c2ccccc2-c2ncnc3c(N4CCOCC4)cc(N4CCOCC4)c1c23,0.627%,–
CC(C)c1ccc2c(c1)c(SC(C)(C)C)c(CC(C)(C)C(=O)O)n2Cc1ccc(Cl)cc1,–,10 µM (active) and 3.98 µM (active)
Cc1ccc(C(=O)OCC(=O)NCc2ccc3c(c2)OCO3)s1,11.6%,–
CCc1c(O)nc(SCC(=O)N2CCCCC2)n(-c2ccccc2C)c1=O,7.14%,–
COCCCNC(=O)c1ccc(CNS(=O)(=O)c2ccc(NC(C)=O)cc2)cc1,15.2%,–
CC(C)n1c(C(O)c2ccccc2)nc2ccccc21 (stereo not given),12.2%,–
O=C(NC1CCCCC1)c1ccc2c(=O)n(CC3CCCO3)c(=O)[nH]c2c1 (stereo not given),–,31.6 µM (active)
COc1ccc(-c2nc(CS(=O)CC(=O)NCc3ccccn3)c(C)o2)cc1 (stereo not given),-29.4%,–
CC(C)=CCC/C(C)=C/CO/N=C1/C[C@@H](O)[C@@H](O)[C@@H]2[C@@H]3C(=O)N(C(C)(C)C)C(=O)[C@H]3CC[C@H]12,0.507% [at 11.4 µM],–
Cc1cc(C(=O)COC(=O)CCCN2C(=O)c3ccccc3C2=O)c(C)n1C,-0.506%,–
CCCCOC(=O)c1ccc(N2C(=O)CC(N3CCN(C/C=C/c4ccccc4)CC3)C2=O)cc1 (stereo not given),-3.57%,–
Cn1c(CN2CCOCC2)nc2cc(NC(=O)c3ccc(Cl)cc3)ccc21,-7.15%,–
COc1ccc2[nH]c3cc4c(=O)c5cc(OC)ccc5[nH]c4cc3c(=O)c2c1,3.71% [at 11.4 µM],–
O=C(CSc1nnc(-c2cccs2)n1-c1ccccc1)NCc1ccco1,7.1%,–
COC(=O)[C@@]1(Cc2ccc(F)cc2)[C@@H]2[C@@H](CC(=O)[C@H]2CC(=O)C(=O)N2CCCC2)CN1C(=O)c1ccccc1,-1.36%,–
Cc1cc(C)c2[nH]c(=O)c(C(c3nnnn3Cc3ccc4c(c3)OCO4)N3CCCC3)cc2c1 (stereo not given),51.7%,–

Compound,"activity change, negative = inhibition",Potency
O=C(NCc1ccco1)C1CCCN(S(=O)(=O)c2cccc3nonc23)C1 (stereo not given),-23.9%,–
CC(C)(C)n1nnnc1C(c1cccs1)N(Cc1cccnc1)CC1CCCO1 (stereo not given),7.97%,–
O=C(Nc1ccncc1)c1cc2ccccc2o1,10.3%,–
Cn1c(COc2ccc(Cl)cc2)nc2ccccc2c1=O,-28.2%,–
CN(c1ccc(C(=O)NCCC2=CCCCC2)cc1)S(C)(=O)=O,8.37%,–
Nc1nonc1-c1nc2ccccc2n1CCC(=O)O,-8.8%,–
CCCCCCCCCCCC(=O)O,–,inactive
O=C(O)CS(=O)c1ccc2c3c(cccc13)C(=O)c1ccccc1-2 (stereo not given),-2.63% [at 11.4 µM],–
CCOC(=O)n1c(SCC(=O)N(CC)CC)nc2ccccc21,3.57%,–
CCOC(=O)CNC(=O)CSc1nnc(-c2cccc(OC)c2)n1CC,-1.53%,–
O=C(c1cc(C(F)(F)F)cc(C(F)(F)F)c1)N1CCC2(CC1)CN(c1ccncc1)C2,9.32%,–
O=C1CCc2cc(S(=O)(=O)N3CCC(C(=O)NCc4ccccc4Cl)CC3)ccc2N1,-0.8%,–
CCCCN(CC)C(=O)CN(C)S(=O)(=O)c1cccc2nsnc12,4.56%,–
c1cc(-n2cnnn2)ccc1NC1=NCCC1,9.21%,–
CCCN1C(=O)C(NC(C)=O)c2cc(OC)ccc21 (stereo not given),-3.97%,–
COC(=O)[C@@H]1C[C@@]2(O)[C@@H](O)[C@@H](O)[C@@H](O)C[C@H]2N1Cc1ccc(C)s1,15%,–
COc1ccc(C(=O)N2CCC(C(=O)Nc3cccc(C)c3)CC2)cc1OC,3.62%,–
COc1cccc(Cn2c(=O)c(CCc3ccccc3)nc3cnc(N(C)C)nc32)c1,–,25.1 µM (active)
CC1CCCCN1CCCNC(=O)c1ccc(-n2c(=O)c(=O)[nH]c3ccccc32)cc1 (stereo not given),5.61%,–
O=C(c1csnn1)N1CCC2(CCN(Cc3nccs3)CC2)CC1,-2.61%,–
CCC1=C(OC(=O)N(CC)CC)N2C(=O)OC(=NCC3CC3)[C@]2(C)[C@H]2C1=CC[C@H]1C(=O)N(CC(=O)OC)C(=O)[C@H]12,-1.94%,–
CCC1(C)Cc2c(sc3nc4n(c(=O)c23)CCCS4)CO1 (stereo not given),–,31.6 µM (active)
COc1ccc(C2CC(=O)c3c(O)cc(OC4OC(COC5OC(C)C(O)C(O)C5O)C(O)C(O)C4O)cc3O2)cc1O (stereo not given),1.68%,–
COCc1cc(C)nc(Nc2cc(C)ccc2C)c1C#N,-11.9%,–
Cc1nc2c(C(=O)NCc3ccc4c(c3)OCO4)c[nH]n2c(=O)c1Cc1ccccc1F,–,31.6 µM (active)

Compound,"activity change, negative = inhibition",Potency
COc1ccc2[nH]cc(CCNc3nc(-c4cccc(NS(C)(=O)=O)c4)nc4ccccc34)c2c1,-12.8%,–
O=C(Nc1cnn(Cc2ccc(Cl)cc2)c1)C1CCCC1,12.7%,–
COCCCN(C(=O)Cn1ncc2c(=O)oc3ccc(C)cc3c21)C(C)c1ccncc1 (stereo not given),3.46%,–
Cc1c(C(=O)Nc2ccccc2Cl)oc2ccc(S(=O)(=O)N3CCC4(CC3)OCCO4)cc12,–,25.1 µM (active)
COC(=O)c1ccc(C(NC(=O)OCc2ccccc2)/C(C)=C/[C@@H](C)C(=O)NCc2cc(C)on2)cc1 (stereo not given in full),-4.34%,–
CN1CCN(Cc2nc3c(c(=O)n(C)c(=O)n3C)n2Cc2cccc3ccccc23)CC1,2.52%,–
CC1=C(C(=O)Nc2ccccc2)C(c2cccs2)C(C#N)=C(SCC#N)N1 (stereo not given),–,31.6 µM (active)
Cc1ccsc1-c1nc(CSCC(=O)NCCN2CCCC2)c(C)o1,–,31.6 µM (active)
CCOC(=O)c1ccccc1NC(=O)CC1Nc2ccccc2NC1=O (stereo not given),0.318%,–
CCOC(=O)CSc1nnc(CNC(=O)c2ccco2)n1-c1ccc(F)cc1,-1.04%,–
CCNCCCNCCCNCCCNCC,7.38%,–
O=C(C1CCN(S(=O)(=O)Cc2ccccc2)CC1)N1CCCc2ccccc21,5.23%,–
COc1ccc(C(=O)NCc2cn3ccccc3n2)cc1,–,31.6 µM (active)
CC1(C)CC(=O)C=C(NCCCN2CCCC2=O)C1,3.81%,–
CC(C)(C)c1nc(NCC2CCCO2)c2nnn(Cc3ccccc3)c2n1 (stereo not given),3.69%,–
COc1nc(NCc2ccc(Cl)cc2)nc(OC)n1,–,inactive
CC(C(=O)Nc1ccccc1-c1ccccc1)N1CCOCC1 (stereo not given),12.3%,–
FC(F)(F)c1ccc(CN2C[C@@H]3C(c4ccccc4)C4(c5ccccc5)CC3(C4)[C@H]2c2ccccc2)cc1 (stereo not given in full),-1.19%,–
CCOc1ccccc1NC(=O)C1CCC(CNc2c(N3CCOCC3)c(=O)c2=O)CC1 (stereo not given),-4.03%,–
O=C(COc1ccc2c3c(c(=O)oc2c1)CCC3)NC1CCCCC1,–,31.6 µM (active)
Cn1c(=NC(=O)CSCC(=O)N2CCCCC2)sc2ccccc21,-7.16%,–
CS(=O)(=O)N1CCC[C@@]2(CCN(c3ccncc3)C2)C1,-5.74%,–
COCCn1nnnc1C(c1cc2ccc(OC)cc2[nH]c1=O)N1CCc2ccccc2C1 (stereo not given),-12%,–
C#CCNc1nc(C(C)C)nc2c1nnn2Cc1ccccc1F,-1.81%,–
O=C(NCc1ccco1)c1nc(-c2ccccc2)n(-c2ccccc2)n1,0.781%,–
